# In PubChem BioAssay AID504834 (National Center for Advancing Translational Sciences (NCATS), 2011):
# Among all 320,000 compounds or so, about 22,000 (6.9%) were called active. Not shown: some 27% with an inconclusive outcome. The call rests on the fitted dose curve; in most records, active means well fitted inhibition curve with a large enough effect; inconclusive means small, poorly fitted or top-dose-only effect, or another doubt; inactive means no such curve, though single readings can be large or run the other way. For the sample, actives were picked, then their nearest neighbours and some compounds at random.
# Assay: Primary qHTS for delayed death inhibitors of the malarial parasite plastid, 96 hour incubation
# Conditions: P. falciparum luciferase reporter growth; series mostly up to 28.7 µM; activity change, negative = inhibition: at the top concentration
# In short: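 Erythrocytes infected with luciferase-expressing P. falciparum were dispensed at 2% hematocrit and 0.05% parasitemia (final), then incubated with compounds 96 hours at 37 C in 5% CO2. Luminescence after detection reagent addition reported growth.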
# On the % scale 0 is the no-effect control and ±100 the full control effect; potency means the concentration at half of the fitted maximal effect.
SMILES,"activity change, negative = inhibition",Potency
CC(C)c1nnc(NC(=O)C2CC(=O)N(CCc3ccc(F)cc3)C2)s1 (stereo not given),19.1% (inactive),
Cc1cccc(C(=O)Nc2ccc(C(=O)N/N=C/c3cccc(C)n3)cc2)c1,41.4% (inactive),
CSCCC(NC(=O)c1ccccc1)C(=O)N1CCN(Cc2ccc(Cl)cc2)CC1 (stereo not given),,1.65 µM (active)
CCOC(=O)c1nnn(-c2nonc2OC)c1-c1ccccc1,-1.93% (inactive),
CSc1c(SCc2ccccc2)cnn(Cc2ccccc2)c1=O,,9.28 µM (active)
Cn1ccc(=NC=C(C#N)C#N)c2ccccc21,27.4% (inactive),
Cc1cc([N+](=O)[O-])ccc1NC(=O)C1CCCO1 (stereo not given),59.8% (inactive),
COc1ccc(-c2csc(Nc3ccc(O)cc3)n2)cc1,37.7% (inactive),
O=C(Nc1ccccc1)c1ccc2c(c1)OCCCO2,1.97% (inactive),
CCNc1ccc(C(=O)OCC(=O)N2c3ccccc3NC(=O)C2(C)C)cc1[N+](=O)[O-],,9.28 µM (active)
CC(=O)N1CCN(CC(C)(C)NS(=O)(=O)c2ccc(C)cc2)CC1,-27.1% (inactive),
Nc1ccc2nn(-c3ccc(Cl)cc3)nc2c1,155% (inactive),
CC(NC(=O)c1ccco1)c1ccc2c(c1)OCO2 (stereo not given),-13.1% (inactive),
NC(=O)c1c(NC(=O)CSc2nc(N)cc(=O)[nH]2)sc2c1CCCC2,-0.481% (inactive),
O=C(NCC(=O)N1CCCCCCC1)c1ccccc1Cl,70.2% (inactive),
CC(NC(=O)c1cc(=O)[nH]c2ccccc12)c1ccc(F)cc1F (stereo not given),-2.79% (inactive),
Cc1ccc(NS(=O)(=O)c2ccc3c(c2)NC(=O)CO3)cc1,42.8% (inactive),
CCOC(=O)c1cccc(NC(=O)CCc2nnc3ccc(N4CCOCC4)nn23)c1,12.9% (inactive),
Cc1ccc(SCc2c(C(=O)N/N=C/c3cccnc3)nnn2-c2nonc2N)cc1,-6.32% (inactive),
CCCCC(=O)Nc1c2c(nn1-c1ccc([N+](=O)[O-])cc1)CS(=O)(=O)C2,14.9% (inactive),
COC(=O)c1cccc(NS(C)(=O)=O)c1,1.35% (inactive),
COc1cc(NS(=O)(=O)c2ccc(NC(=S)NC(=O)c3ccc(Br)cc3)cc2)ncn1,-0.194% (inactive),
O=C(Cn1cc(C(=O)c2cccs2)c2ccccc21)NCc1cccs1,200% (inactive),

SMILES,"activity change, negative = inhibition",Potency
CCOCN(C(=O)Cn1c(C(C)O)nc2ccccc21)c1c(C)cccc1CC (stereo not given),,8.28 µM (active)
COc1ccc(F)cc1C(=O)COC(=O)c1n[nH]c(=O)c2ccccc12,-26.4% (inactive),
CCOC(=O)C1=C(C)NC(=O)N(C(C)=O)C1c1ccc(Cl)cc1 (stereo not given),,4.15 µM (active)
CCCc1c(C(=O)O)cnn1-c1ccc(Cl)cc1,0% (inactive),
Cc1ccc(S(=O)(=O)N2CCCCC2)cc1NC(=O)c1cccnc1,4.25% (inactive),
Cc1cccc(Cn2c(N3CCN(c4ccccc4)CC3)nc3c2c(=O)n(C)c(=O)n3C)c1,104% (inactive),
COc1ccc(/C=C/C(=O)c2ccc(NS(=O)(=O)c3ccc(C)cc3)cc2)cc1O,,11.7 µM (active)
CC(CN1CCC(n2nccc2NC(=O)C2CCCC2)CC1)c1ccccc1 (stereo not given),,9.28 µM (active)
O=C(CCCC(=O)N1CCN(c2cccc(Cl)c2)CC1)c1ccccc1,4.4% (inactive),
COc1ccc(N2C(=O)C(CC(=O)Nc3ccccc3)N(Cc3ccc(OC)c(OC)c3)C2=O)cc1 (stereo not given),10.9% (inactive),
COc1ccc(CNS(=O)(=O)c2cc(-c3cc(C)no3)ccc2C(C)C)cc1,21.3% (inactive),
COc1ccc2c(c1)C(NS(=O)(=O)OCC(Cl)(Cl)Cl)CCC2 (stereo not given),12.5% (inactive),
CCOC(=O)c1ccc(NC(=O)CNC(=O)c2ccco2)cc1,254% (inactive),
Cc1cc(C)n(-c2nnc(N3CCN(c4ccccc4)CC3)nn2)n1,,0.329 µM (active)
COc1ccccc1/C=C/C(=O)NC1CC2CCC1C2 (stereo not given),9.8% (inactive),
O=C(CSc1ncnc2c1oc1ccccc12)NC1CCCC1,20.1% (inactive),
COc1ccc(CCNC(=O)CN2C(=O)CCSc3ccccc32)c(OC)c1,-12.9% (inactive),
CN(c1cccc(NC(=O)Nc2ccc(Cl)cc2)c1)S(C)(=O)=O,0% (inactive),
COc1ccc(C2Nc3ccccc3C(=O)N2c2ccc(F)cc2)cc1Cn1nnc2ccccc21 (stereo not given),,9.28 µM (active)
CC(C)(C)c1csc(NC2=NS(=O)(=O)c3ccccc32)n1,0% (inactive),
O=C(NCCS(=O)(=O)NCc1ccc(F)cc1)c1ccccc1,0.0784% (inactive),
COc1cc(-c2c(-c3ccc4c(c3)OCO4)noc2C)ccc1F,-10.2% (inactive),
O=C(Nc1ncccc1O)c1ccc(S(=O)(=O)N2CCCCCC2)cc1,,5.22 µM (active)

SMILES,"activity change, negative = inhibition",Potency
O=C1[C@H]2[C@@H](c3ccc(Cl)cc3)N3C(=O)N(c4cccc(F)c4)C(=O)[C@@]3(Cc3ccccc3)[C@H]2C(=O)N1C1CCCCC1,,8.28 µM (active)
CCCc1c(C(=O)Nc2ccc(F)cc2)cnn1-c1ccccc1,-24.3% (inactive),
CCC1CCCCN1C(=S)Nc1ccc(C(C)=O)cc1 (stereo not given),22.3% (inactive),
N#Cc1ccsc1NC(=O)CN1CCCCC1,-15.1% (inactive),
O=C(CCc1nc2ccccc2c(=O)[nH]1)OCC(=O)c1cccc(Cl)c1,51.6% (inactive),
COc1ccccc1CN1CCN(C(c2ccccc2)c2ccccc2)CC1,,8.28 µM (active)
CCN(CC(=O)N1CCCC1)S(=O)(=O)c1ccc(F)cc1,-18.8% (inactive),
O=C(C1=C[C@H](c2ccc(C(F)(F)F)cc2)C[C@H](OCc2ccc(CO)cc2)O1)N1CCN(Cc2ccccc2)CC1,,13.1 µM (active)
COc1ccc(CN2CCC(n3nccc3NC(=O)CCCc3ccccc3)CC2)cc1C,-13.8% (inactive),
Cc1ccc(-c2cc(=O)c3ccc(F)cc3[nH]2)cc1,,2.94 µM (active)
COC(=O)c1ccc(S(=O)(=O)N(CCO)Cc2ccccc2)n1C,4.12% (inactive),
CCOC(=O)c1c(N)nn(C(=O)c2ccccc2)c1-c1ccccc1,-1.13% (inactive),
CSCCC1NC2(C(=O)Nc3ccc(Cl)cc32)[C@@H]2C(=O)N(C3CCCC3)C(=O)[C@H]12 (stereo not given in full),,11.7 µM (active)
CC1COc2ccccc2N1C(=O)c1ccc(F)cc1 (stereo not given),3.37% (inactive),
COc1ccc(C2/C=C\CN(CC(C)C)CC(=O)N2Cc2ccc(F)cc2)cc1 (stereo not given),-63.8% (inactive),
O=C(CCS(=O)(=O)c1ccccc1)NC1CCCC1,8.16% (inactive),
CCOC(=O)Cc1csc(NC(=O)COc2ccc3c(C)cc(=O)oc3c2)n1,37.9% (inactive),
COc1cccc2c1OCC1COc3c(c(=O)n(C)c(=O)n3C)C21 (stereo not given),-2.79% (inactive),
O=C(O)c1c(NC(=O)N2CCCC2)sc2c1CCCC2,17.1% (inactive),
CCN(CC)CCn1c2c(c(SCC(=O)Nc3ccc(C(C)C)cc3)nc1=O)CCC2,,4.15 µM (active)
O=C(/C=C/c1ccc(OCc2c(F)cccc2Cl)cc1)N1CCOCC1,,10.4 µM (active)
COc1ccc(/C=N/NC(=O)C2CC2)c(OC)c1OC,103% (inactive),
c1ccc(-c2cnc(CN3CCN(c4ccccc4)CC3)o2)cc1,32% (inactive),

SMILES,"activity change, negative = inhibition",Potency
CC(=O)Nc1ccc(NC(=O)C2CCCN(S(=O)(=O)c3ccc(Cl)cc3)C2)cc1 (stereo not given),-29.5% (inactive),
COc1ccc(-n2c(SCC(=O)OC(C)C)nnc2-c2ccccn2)cc1,,2.08 µM (active)
CCOc1ccc(NC(=O)CC2C(=O)N(c3ccccc3)C(=O)N2CCOC)cc1 (stereo not given),35.9% (inactive),
CCCc1cc(=O)n2[nH]c(C)c(-c3ccc(Cl)cc3)c2n1,-3.91% (inactive),
Cc1cc(=O)n2nc(N3CCC(C(=O)Nc4c(F)c(F)c(F)c(F)c4F)CC3)sc2n1,,4.15 µM (active)
CC(=O)Nc1ccc(NC(=O)CSc2ncnc3c2cnn3Cc2ccccc2)cc1,20% (inactive),
c1ccc2cc(CCCc3cc4ccccc4cn3)ncc2c1,33.1% (inactive),
COc1ccccc1C(=O)Nc1ccc(OCC(=O)N2CCCCC2)cc1,-28.2% (inactive),
CCc1ccnc(NC(=O)Nc2ccc(OCc3ccccc3)cc2)c1,-0.526% (inactive),
CC1CN(C(=S)Nc2ccc(S(N)(=O)=O)cc2)CC(C)O1 (stereo not given),3.43% (inactive),
COC(=O)c1cc(NC(=O)c2cccnc2)ccc1N1CCOCC1,-4.07% (inactive),
Cc1cccc(C(=O)N2CCN(S(=O)(=O)N3CCCCC3)CC2)c1,30.2% (inactive),
O=C(c1ccc(-n2cnnn2)cc1)N1CCN(C(c2ccccc2)c2ccccc2)CC1,,4.65 µM (active)
Cc1ccc(/C=C2\SC(=S)N(CCC(=O)Nc3ccc(O)cc3)C2=O)cc1,46.5% (inactive),
COc1ccc(N2CC(C(=O)NCCS(=O)(=O)N3CCN(c4ccccc4)CC3)CC2=O)cc1 (stereo not given),107% (inactive),
O=C(/C=C/c1ccc(F)cc1)NC(=S)NNC(=O)c1cccnc1,41% (inactive),
O=[N+]([O-])c1ccc2nc(-c3ccccn3)[nH]c2c1,-13.9% (inactive),
CCOc1ccc(NC(=O)Nc2ccc(N(C)C(C)=O)cc2)cc1,,16.5 µM (active)
C/C(=N\NC(=O)c1ccccc1F)c1ccccn1,-24.9% (inactive),
Cc1ccccc1N1CCN(C2CCCN(C(=O)c3ocnc3C)C2)CC1 (stereo not given),80.8% (inactive),
COc1ccc(C(C(=O)NC(C)(C)C)N(Cc2ccc(F)cc2)C(=O)CCC(=O)Nc2cc(C)on2)cc1 (stereo not given),10.8% (inactive),
